Inconclusive results are not listed. Where a call stands in place of a potency, no number is given. The source made the active and inactive calls. The call rests on the fitted dose curve; in most records, active means well fitted curve in the direction sought with a large enough effect; inconclusive means small, poorly fitted or top-dose-only effect, or another doubt; inactive means no such curve, though single readings can be large; an effect the other way counts as inactive or inconclusive.
Experiment: MultiTox-Fluor Cytotoxicity Assay - LYMP1-002 - Dead Cells (AID 960); further: nearly all actives have a fitted effect of over 60% in size; further: potency means the concentration at half of the fitted maximal effect
Details: LYMP1-002 lymphoblastoid cells, dead-cell protease fluorescence; series mostly up to 46.1 µM
In short: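 Dead-cell fluorescence (Ex/Em 485/520) after 16 h compound exposure at 37 C of LYMP1-002 lymphoblastoid cells in complete medium; AC50 by Hill equation, with data scaled between DMSO and 15 uM tetraoctylammonium bromide.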

With `CC1=C(/C=C/C(C)=C/C=C/C(C)=C/C(=O)Nc2ccc(O)cc2)C(C)(C)CCC1` as the compound, how does the Potency read?
The Potency was 31.6 µM (active).

With `O=C(O)Cc1cccc2ccccc12` as the compound, how does the Potency read?
The Potency was “inactive”.

Which Potency does the source give for `O=C(O)c1cc(O)c2c(c1)C(=O)c1cccc(O)c1C2=O` here?
Its Potency is “inactive”.

Which Potency does the source give for `CC(=O)O[C@]1(C(C)=O)CC[C@H]2[C@@H]3C=C(Cl)C4=CC(=O)[C@@H]5C[C@@H]5[C@]4(C)[C@H]3CC[C@@]21C` here?
Its Potency is “inactive”.

With `O=c1[nH]cnc2c1ncn2[C@H]1CC[C@@H](CO)O1` as the compound, how does the Potency read?
Its Potency is “inactive”.

Which Potency does the source give for `O=c1c(O)c(-c2ccc(O)cc2)oc2cc(O)cc(O)c12` here?
Its Potency is “inactive”.

Experiment: MultiTox-Fluor Cytotoxicity Assay - LYMP1-003 - Dead Cells (AID 961); further: nearly all actives have a fitted effect of over 70% in size
Details: LYMP1-003 lymphoblastoid cells, dead-cell protease fluorescence; series mostly up to 92.2 µM
In short: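 LYMP1-003 lymphoblastoid, 2500 cells/well, 5 hr settle then 16 hr cpd at 37 C; MultiTox-Fluor reagent 60 min RT; Ex/Em 485/520 dead-cell signal; norm. DMSO = 0%, 15 uM tetraoctylammonium bromide = 100%; Hill AC50.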

For `O=C(O)Cc1cccc2ccccc12`, which outcome is on record?
The outcome was “inactive”.

Which outcome does the source give for `O=C(O)c1cc(O)c2c(c1)C(=O)c1cccc(O)c1C2=O` here?
Its outcome is “inactive”.

Which outcome does the source give for `CC(=O)O[C@]1(C(C)=O)CC[C@H]2[C@@H]3C=C(Cl)C4=CC(=O)[C@@H]5C[C@@H]5[C@]4(C)[C@H]3CC[C@@]21C` here?
Its outcome is “inactive”.

Which outcome does the source give for `O=c1[nH]cnc2c1ncn2[C@H]1CC[C@@H](CO)O1` here?
Its outcome is “inactive”.

For `O=c1c(O)c(-c2ccc(O)cc2)oc2cc(O)cc(O)c12`, which outcome is on record?
The outcome was “inactive”.

Which outcome does the source give for `CC(=O)c1ccc(S(=O)(=O)NC(=O)NC2CCCCC2)cc1` here?
Its outcome is “inactive”.

Experiment: MultiTox-Fluor Cytotoxicity Assay - LYMP1-003 - Live Cells (AID 962);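 further: cells exposed to compound for 16 hours at 37 °C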; further: potency means the concentration at half of the fitted maximal effect
Details: LYMP1-003 lymphoblastoid cells, MultiTox-Fluor live-cell protease fluorescence; series mostly up to 92.2 µM
In short: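 Live-cell protease activity (GF-AFC substrate, 405/510 nm, 60 min at room temperature) after 16 h, 37 C compound exposure of human lymphoblastoid LYMP1-003 cells; concentration-response fitted to the Hill equation for AC50.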

Which Potency does the source give for `CC1=C(/C=C/C(C)=C/C=C/C(C)=C/C(=O)Nc2ccc(O)cc2)C(C)(C)CCC1` here?
The Potency was 50.1 µM (active).

For `O=C(O)Cc1cccc2ccccc12`, which Potency is on record?
Its Potency is “inactive”.

For `O=C(O)c1cc(O)c2c(c1)C(=O)c1cccc(O)c1C2=O`, which Potency is on record?
Its Potency is “inactive”.

Which Potency does the source give for `CC(=O)O[C@]1(C(C)=O)CC[C@H]2[C@@H]3C=C(Cl)C4=CC(=O)[C@@H]5C[C@@H]5[C@]4(C)[C@H]3CC[C@@]21C` here?
The Potency was “inactive”.

Which Potency does the source give for `O=c1[nH]cnc2c1ncn2[C@H]1CC[C@@H](CO)O1` here?
Its Potency is “inactive”.

With `O=c1c(O)c(-c2ccc(O)cc2)oc2cc(O)cc(O)c12` as the compound, how does the Potency read?
Its Potency is “inactive”.

For `CC(=O)c1ccc(S(=O)(=O)NC(=O)NC2CCCCC2)cc1`, which Potency is on record?
The Potency was “inactive”.

Source: PubChem BioAssay (NCATS)
